Eight molecules from PubChem BioAssay (NCATS) can be followed below.

The target in assay [1] is Cellular tumor antigen p53 (Homo sapiens) (UniProt P04637). The assay can be described thus: Primary qHTS for small molecule compounds that upregulate eGFP-tagged delta133p53alpha (in N-terminal) cells. (AID 2060322).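 For activation: series mostly up to about 56 µM; 0% = DMSO vehicle and 100% = reference activator.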 Note: nearly all actives have a fitted effect of over 75% in size. Note: potency is the fitted concentration of half-maximal effect. Particulars: NCI-H358 eGFP-delta133p53alpha fluorescence, 24 h; activation: stronger effect = higher value. The essentials: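 NCI-H358 cells pre-induced 24 h with 10 ng/ml doxycycline to express N-terminal eGFP-delta133p53alpha, then dosed 24 h at 37C without doxycycline; fixed, Hoechst-stained, GFP intensity by laser scanning cytometry, normalized to DMSO (0%) and 57.5 uM 5-azacytidine (100%).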
Sequence of Cellular tumor antigen p53 (Homo sapiens) (P04637 whole entry, looked up): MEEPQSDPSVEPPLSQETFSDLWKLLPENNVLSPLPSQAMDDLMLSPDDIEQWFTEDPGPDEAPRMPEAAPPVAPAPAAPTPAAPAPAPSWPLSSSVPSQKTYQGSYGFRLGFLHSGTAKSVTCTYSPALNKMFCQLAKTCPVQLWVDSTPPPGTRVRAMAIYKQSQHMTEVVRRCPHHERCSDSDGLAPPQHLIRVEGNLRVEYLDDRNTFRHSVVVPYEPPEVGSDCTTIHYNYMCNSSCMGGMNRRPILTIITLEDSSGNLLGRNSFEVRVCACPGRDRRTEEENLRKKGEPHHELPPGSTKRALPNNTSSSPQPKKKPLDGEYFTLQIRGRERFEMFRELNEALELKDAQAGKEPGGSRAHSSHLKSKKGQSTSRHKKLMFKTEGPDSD
A general note: In qHTS, concentration-response curves come from the screen itself.

Assay [2] concerns the target Aldehyde dehydrogenase, mitochondrial (Homo sapiens) (UniProt P05091). Put plainly: qHTS for Inhibitors of the Aldehyde Dehydrogenase Family (ALDH2) Primary screen (AID 2061308).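 Note: plate controls were vehicle for no effect and reference inhibitor for full effect; nearly all actives have a fitted effect of over 55% in size.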
The target of assay [3] is Retinaldehyde dehydrogenase 3 (Homo sapiens) (UniProt P47895). Put plainly: qHTS for Inhibitors of the Aldehyde Dehydrogenase Family (ALDH1A3) Primary screen (AID 2061315).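 Note: plate controls were DMSO vehicle for no effect and reference inhibitor for full effect.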
A short description of assay [4]: BET inhibitor-based combinations targeting novel dependencies in MECOM-rearranged (r) AML: MV-4-11 cell line (AID 2202233). Note: potency is the fitted concentration of half-maximal effect; nearly all actives have a fitted effect of over 45% in size. The method in brief: (§1)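 Normalized to DMSO and empty-well controls, the luminescence data from CellTiter-Glo after 48 hr drug exposure were fitted across 11 concentrations. Reported metrics are area under the dose-response curve and its Z-transformed form.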

The nature of assay [5]: BET inhibitor-based combinations targeting novel dependencies in MECOM-rearranged (r) AML: UCSD-AML1 cell line (AID 2202235). Note: nearly all actives have a fitted effect of over 40% in size. Note: potency is the fitted concentration of half-maximal effect. The essentials:
as §1

Assay [6] can be described thus: BET inhibitor-based combinations targeting novel dependencies in MECOM-rearranged (r) AML: AML-191 cell line (AID 2202236; note: nearly all actives have a fitted effect of over 35% in size; note: potency is the fitted concentration of half-maximal effect). The method in brief: (§2)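 Here, 11-point titrations of each agent were applied to 500 seeded cells and incubated 48 hr; CellTiter-Glo signal, scaled against DMSO and empty wells, was integrated as AUC, then Z-scored within the individual line.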

The nature of assay [7]: BET inhibitor-based combinations targeting novel dependencies in MECOM-rearranged (r) AML: AML-194 cell line (AID 2202237; note: nearly all actives have a fitted effect of over 40% in size; note: potency is the fitted concentration of half-maximal effect). The method in brief: as §2
Assay [8] is described as follows: BET inhibitor-based combinations targeting novel dependencies in MECOM-rearranged (r) AML: HNT-34 cell line (AID 2202234). Note: potency is the fitted concentration of half-maximal effect; nearly all actives have a fitted effect of over 35% in size. The method in brief:
as §1

Assay [9] can be described thus: BET inhibitor-based combinations targeting novel dependencies in MECOM-rearranged (r) AML: SET-2 cell line (AID 2202231). Note: potency is the fitted concentration of half-maximal effect; nearly all actives have a fitted effect of over 35% in size. Particulars: SET-2 AML cells viability, CellTiter-Glo luminescence, 48 h; viability: stronger effect = lower value, concentration not given here. The method in brief:
as §2

The nature of assay [10]: BET inhibitor-based combinations targeting novel dependencies in MECOM-rearranged (r) AML: OCI-AML3 cell line (AID 2202232). Note: potency is the fitted concentration of half-maximal effect; nearly all actives have a fitted effect of over 35% in size. Particulars: Potency: OCI-AML3 viability. The method in brief: as §2

Several values for one entry are separate records, joined by “and”; a condition that tells them apart may be missing. Identical values can stand only once. Results filed as inconclusive are left out. A number with no mark means an inactive call. Activity calls are given as the source filed them. Calls come from the whole dose curve; as a rule, active = well fitted curve in the direction sought with a large enough effect; inconclusive = small, poorly fitted or top-dose-only effect, or another doubt; inactive = no such curve, though single readings can be large; an effect the other way counts as inactive or inconclusive.

Turning to `CS(=O)(=O)N1CCN(Cc2cc3nc(-c4cccc5[nH]ncc45)nc(N4CCOCC4)c3s2)CC1`, the activation in [1] was -25.9%. Also, the Potency result in assay [2] and in assay [3] was “inactive” throughout. In addition, the Potency was 2.09 µM (active) in assay [4] and 468 nM (active) in [5].

Regarding `CC1CCC(C(=O)N(c2cc(C#CC(C)(C)C)sc2C(=O)O)C2CCC(O)CC2)CC1` (stereo not drawn), the activation in assay [1] is -32.4% and -8.93%. The Potency entry in assay [2], in [3] and in [7] was “inactive” each time. Moreover, the values for the Potency in [4] and in assay [6] were 20.9 µM (active) and 18.6 µM (active), respectively.

For the molecule `NC(=O)c1ccc2nc(-c3ccc(Oc4ccc(Cl)cc4)cc3)[nH]c2c1`, in assay [1], the activation is -21.2% and -4.33%. The Potency entry in [2], in assay [3], in [5], in assay [6] and in assay [7] was “inactive” each time. Also, in assay [8], the Potency was 16.6 µM (active).

Turning to `NC1CCC(N[C@@H]2C[C@H]2c2ccccc2)CC1` (stereo partly drawn), the activation in assay [1] is 3.67% and 27.6%. Further, the Potency result in assay [2], in [3], in assay [6] and in assay [7] was “inactive” throughout. Moreover, in [5], the Potency is 1.9 nM (active).

Consider `CC(C)(O)CCc1ccc(OCc2cc(-c3cccc(OC(F)F)c3)c3ncccc3c2)cc1`, for which the activation in [1] was 8.96%. For the same molecule, the Potency result in assay [2], in assay [3] and in assay [5] was “inactive” throughout. Moreover, the Potency in assay [4] is 18.6 µM (active).

With `COC(=O)/C=C/C(=O)N(O)CCCCNCc1ccc(COC(=O)Nc2cccc3ccccc23)cc1`, the Potency in assay [1] is 26.9 µM (active); in [6], 8.33 µM (active); in assay [7] it was 8.33 µM (active). For the same molecule, the Potency entry in assay [2] and in assay [3] was “inactive” throughout.

As to `Nc1ncnc2c1c(-c1cccc(OCc3ccccc3)c1)cn2C1CC(CN2CCCC2)C1` (stereo not drawn), the activation in assay [1] is 31.8%. For the same molecule, the Potency entry in assay [2] and in assay [3] was “inactive” throughout. Moreover, the Potency in [4] is 2.63 µM (active); in assay [8], 18.6 µM (active); in [6], 20.9 µM (active).

In the case of `CCCCc1nc2cc(/C=C/C(=O)NO)ccc2n1CCN(CC)CC`, the Potency in assay [1] was 27.3 µM (active); in [9] it was 662 nM (active); in assay [10], 833 nM (active); in [4] it was 0.332 µM (active); in assay [8] it was 0.833 µM (active); in [5], 833 nM (active). In addition, in assay [6], the Potency was 0.833 µM (active). In addition, the Potency result in assay [2] was “inactive”.
